From article PMC7862700, “An all-to-all approach to the identification of sequence-specific readers for epigenetic DNA modifications on cytosine”

Columns and labels:
Test in all cases: DAPPL (digital affinity profiling via proximity ligation, sequencing); 10 mM Tris-HCl pH 7.5, 50 mM NaCl, 1 mM DTT, 4% glycerol, room temperature, 30 min; GST-TFs on glutathione beads, 16-mer random dsDNA library, 0.1% formaldehyde crosslink after washing; high values mean tight binding
FLI1 = biological target: T1, FLI1 (Homo sapiens, UniProt Q01543 1-452); conditions: protein: recombinant; tags: N-terminal GST; dsDNA, one strand shown
T1 sequence: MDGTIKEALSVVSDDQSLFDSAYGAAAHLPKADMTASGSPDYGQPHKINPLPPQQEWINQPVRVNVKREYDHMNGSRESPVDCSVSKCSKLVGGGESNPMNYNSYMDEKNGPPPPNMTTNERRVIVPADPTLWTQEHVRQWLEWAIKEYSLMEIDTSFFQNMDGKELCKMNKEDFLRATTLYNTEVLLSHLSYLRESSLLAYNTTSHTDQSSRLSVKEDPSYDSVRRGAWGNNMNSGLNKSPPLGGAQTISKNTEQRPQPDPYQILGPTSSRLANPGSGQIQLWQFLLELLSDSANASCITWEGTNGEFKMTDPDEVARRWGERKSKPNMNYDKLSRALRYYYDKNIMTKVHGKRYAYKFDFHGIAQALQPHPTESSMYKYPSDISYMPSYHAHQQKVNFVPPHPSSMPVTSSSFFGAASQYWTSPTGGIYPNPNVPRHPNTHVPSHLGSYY
Outline: (§1)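 Each value of binding signal is a hexamer's read frequency for a factor divided by the same hexamer's frequency in the tag-only sample. Barcoded, bead-captured GST fusions of human transcription factors made in yeast were pooled with that sample and incubated with 200 nmole of a random double-stranded 16-mer DNA library in Tris/NaCl/DTT/glycerol buffer at room temperature for 30 min. Washing, 0.1% formaldehyde crosslinking, proximity ligation, PCR and Illumina NextSeq500 sequencing followed.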

ELK1 = biological target: T2, ELK1 (Homo sapiens, UniProt P19419 1-428); conditions: protein: recombinant; tags: N-terminal GST; dsDNA, one strand shown
T2 sequence: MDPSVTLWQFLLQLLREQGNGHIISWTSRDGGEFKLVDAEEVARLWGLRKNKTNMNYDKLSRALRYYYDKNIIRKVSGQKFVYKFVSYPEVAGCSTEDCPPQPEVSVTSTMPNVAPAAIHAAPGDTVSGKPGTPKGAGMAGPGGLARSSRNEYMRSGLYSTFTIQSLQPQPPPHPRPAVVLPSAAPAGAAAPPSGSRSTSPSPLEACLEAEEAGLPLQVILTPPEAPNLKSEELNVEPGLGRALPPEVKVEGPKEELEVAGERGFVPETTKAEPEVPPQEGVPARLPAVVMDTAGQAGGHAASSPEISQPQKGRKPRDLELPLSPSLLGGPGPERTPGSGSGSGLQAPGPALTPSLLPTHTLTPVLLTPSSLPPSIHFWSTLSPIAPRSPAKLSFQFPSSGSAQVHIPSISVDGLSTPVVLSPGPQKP
Outline: as §1

GABPA = biological target: T3, GABPA (Homo sapiens, UniProt Q06546 1-454); conditions: protein: recombinant; tags: N-terminal GST; dsDNA, one strand shown
T3 sequence: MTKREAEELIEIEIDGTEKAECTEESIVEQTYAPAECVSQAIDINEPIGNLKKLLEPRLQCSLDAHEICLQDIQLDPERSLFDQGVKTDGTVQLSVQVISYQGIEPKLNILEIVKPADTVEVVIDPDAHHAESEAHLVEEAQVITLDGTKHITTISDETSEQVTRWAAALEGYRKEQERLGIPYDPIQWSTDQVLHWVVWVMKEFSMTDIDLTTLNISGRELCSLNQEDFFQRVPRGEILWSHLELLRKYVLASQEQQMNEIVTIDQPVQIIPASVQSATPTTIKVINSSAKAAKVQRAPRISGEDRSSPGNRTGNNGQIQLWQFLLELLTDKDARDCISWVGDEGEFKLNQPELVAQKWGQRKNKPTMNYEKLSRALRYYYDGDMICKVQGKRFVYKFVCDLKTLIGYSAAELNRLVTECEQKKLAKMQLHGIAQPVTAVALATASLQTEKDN
Outline: as §1

ERG = biological target: T4, ERG (Homo sapiens, UniProt P11308 1-479); conditions: protein: recombinant; tags: N-terminal GST; dsDNA, one strand shown
T4 sequence: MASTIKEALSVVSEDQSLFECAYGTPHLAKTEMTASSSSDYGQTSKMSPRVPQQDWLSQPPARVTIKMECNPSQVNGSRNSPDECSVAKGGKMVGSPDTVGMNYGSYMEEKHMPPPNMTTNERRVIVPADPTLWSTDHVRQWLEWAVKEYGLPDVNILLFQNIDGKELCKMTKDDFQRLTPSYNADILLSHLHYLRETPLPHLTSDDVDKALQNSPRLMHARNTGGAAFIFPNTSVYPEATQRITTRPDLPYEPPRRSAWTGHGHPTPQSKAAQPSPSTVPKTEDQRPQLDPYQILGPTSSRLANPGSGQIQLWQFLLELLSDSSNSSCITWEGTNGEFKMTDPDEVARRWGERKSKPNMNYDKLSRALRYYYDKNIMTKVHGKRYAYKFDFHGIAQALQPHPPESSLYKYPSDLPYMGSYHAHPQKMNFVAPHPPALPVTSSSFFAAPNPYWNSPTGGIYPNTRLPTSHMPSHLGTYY
Outline: as §1

ELF1 = ELF1 (Homo sapiens, UniProt P32519 1-619); conditions: protein: recombinant; tags: N-terminal GST; dsDNA, one strand shown
Chain of ELF1 (P32519 whole entry): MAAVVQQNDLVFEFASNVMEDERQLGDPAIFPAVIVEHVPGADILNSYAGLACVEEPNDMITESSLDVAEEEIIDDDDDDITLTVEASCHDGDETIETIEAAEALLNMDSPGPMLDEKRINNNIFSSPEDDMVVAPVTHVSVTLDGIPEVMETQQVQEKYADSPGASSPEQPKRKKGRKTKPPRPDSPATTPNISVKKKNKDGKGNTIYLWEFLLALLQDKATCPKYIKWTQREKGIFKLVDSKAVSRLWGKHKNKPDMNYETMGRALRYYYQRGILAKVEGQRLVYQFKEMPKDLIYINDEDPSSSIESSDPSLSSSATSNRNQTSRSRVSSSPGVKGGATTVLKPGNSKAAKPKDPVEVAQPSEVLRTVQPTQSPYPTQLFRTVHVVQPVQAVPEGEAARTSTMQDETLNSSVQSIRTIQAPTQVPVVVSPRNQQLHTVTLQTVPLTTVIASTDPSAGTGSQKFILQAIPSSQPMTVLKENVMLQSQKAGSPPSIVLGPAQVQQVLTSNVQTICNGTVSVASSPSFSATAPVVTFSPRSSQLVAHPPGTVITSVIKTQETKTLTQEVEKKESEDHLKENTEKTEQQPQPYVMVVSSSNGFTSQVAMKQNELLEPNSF
Outline: as §1

EHF = biological target: T5, EHF (Homo sapiens, UniProt Q9NZC4 1-300); conditions: protein: recombinant; tags: N-terminal GST; dsDNA, one strand shown
T5 sequence: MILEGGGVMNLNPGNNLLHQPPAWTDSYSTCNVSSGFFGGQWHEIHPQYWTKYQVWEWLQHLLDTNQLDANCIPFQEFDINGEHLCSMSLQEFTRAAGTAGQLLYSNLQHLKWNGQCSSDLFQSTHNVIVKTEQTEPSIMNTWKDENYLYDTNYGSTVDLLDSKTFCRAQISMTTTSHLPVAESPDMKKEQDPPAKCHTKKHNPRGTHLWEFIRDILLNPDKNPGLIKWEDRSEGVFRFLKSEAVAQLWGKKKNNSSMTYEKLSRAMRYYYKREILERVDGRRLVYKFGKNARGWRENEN
Outline: as §1

SPI1 = SPI1 (Homo sapiens, UniProt P17947 1-270); conditions: protein: recombinant; tags: N-terminal GST; dsDNA, one strand shown
Outline: as §1

SPIB = SPIB (Homo sapiens, UniProt Q01892 1-262); conditions: protein: recombinant; tags: N-terminal GST; dsDNA, one strand shown
Chain of SPIB (Q01892 whole entry): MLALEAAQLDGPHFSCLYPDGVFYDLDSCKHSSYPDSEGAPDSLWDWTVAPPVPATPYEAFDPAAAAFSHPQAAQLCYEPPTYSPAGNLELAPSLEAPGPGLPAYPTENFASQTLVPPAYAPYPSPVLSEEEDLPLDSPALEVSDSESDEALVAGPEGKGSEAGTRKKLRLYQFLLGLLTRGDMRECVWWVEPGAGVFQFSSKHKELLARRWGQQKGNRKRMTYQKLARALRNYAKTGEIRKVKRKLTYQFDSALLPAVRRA
Outline: as §1

ELK3 = biological target: T6, ELK3 (Homo sapiens, UniProt P41970 1-407); conditions: protein: recombinant; tags: N-terminal GST; dsDNA, one strand shown
T6 sequence: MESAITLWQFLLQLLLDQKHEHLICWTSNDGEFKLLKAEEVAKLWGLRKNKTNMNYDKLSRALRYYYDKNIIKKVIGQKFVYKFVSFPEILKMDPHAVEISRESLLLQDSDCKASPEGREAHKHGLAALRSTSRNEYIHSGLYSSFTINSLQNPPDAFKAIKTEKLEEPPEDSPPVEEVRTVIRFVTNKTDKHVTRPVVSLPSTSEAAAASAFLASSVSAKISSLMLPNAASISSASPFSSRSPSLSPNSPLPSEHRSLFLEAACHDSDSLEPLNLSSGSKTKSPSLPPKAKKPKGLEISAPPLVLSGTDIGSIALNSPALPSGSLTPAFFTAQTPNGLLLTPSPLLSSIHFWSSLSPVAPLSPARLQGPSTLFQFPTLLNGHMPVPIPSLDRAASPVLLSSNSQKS
Outline: as §1

FEV = biological target: T7, FEV (Homo sapiens, UniProt Q99581 1-238); conditions: protein: recombinant; tags: N-terminal GST; dsDNA, one strand shown
T7 sequence: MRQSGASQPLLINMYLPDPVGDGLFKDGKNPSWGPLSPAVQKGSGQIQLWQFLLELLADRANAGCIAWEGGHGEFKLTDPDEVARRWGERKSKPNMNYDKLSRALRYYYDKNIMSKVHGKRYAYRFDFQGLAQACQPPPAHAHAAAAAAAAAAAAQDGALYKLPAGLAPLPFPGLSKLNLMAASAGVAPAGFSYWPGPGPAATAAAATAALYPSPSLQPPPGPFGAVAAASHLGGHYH
Outline: as §1

ETV5 = ETV5 (Homo sapiens, UniProt P41161 1-510); conditions: protein: recombinant; tags: N-terminal GST; dsDNA, one strand shown
Chain of ETV5 (P41161 whole entry): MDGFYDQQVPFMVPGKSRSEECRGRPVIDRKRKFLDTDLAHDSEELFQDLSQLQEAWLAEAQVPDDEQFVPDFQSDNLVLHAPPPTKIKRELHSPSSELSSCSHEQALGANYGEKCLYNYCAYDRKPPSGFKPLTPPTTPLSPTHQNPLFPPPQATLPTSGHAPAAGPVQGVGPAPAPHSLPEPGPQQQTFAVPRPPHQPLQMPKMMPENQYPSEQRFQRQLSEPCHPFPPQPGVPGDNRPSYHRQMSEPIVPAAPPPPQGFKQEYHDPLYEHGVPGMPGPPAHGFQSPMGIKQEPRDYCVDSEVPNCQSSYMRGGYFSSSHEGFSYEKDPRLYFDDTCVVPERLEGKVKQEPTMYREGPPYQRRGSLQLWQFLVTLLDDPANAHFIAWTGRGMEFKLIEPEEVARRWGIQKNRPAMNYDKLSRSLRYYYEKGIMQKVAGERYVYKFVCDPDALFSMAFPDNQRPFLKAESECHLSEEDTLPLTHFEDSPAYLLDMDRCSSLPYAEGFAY
Outline: as §1

HSF1 = HSF1 (Homo sapiens, UniProt Q00613 1-529); conditions: protein: recombinant; tags: N-terminal GST; chain copies: 3; dsDNA, one strand shown
Chain of HSF1 (Q00613 whole entry): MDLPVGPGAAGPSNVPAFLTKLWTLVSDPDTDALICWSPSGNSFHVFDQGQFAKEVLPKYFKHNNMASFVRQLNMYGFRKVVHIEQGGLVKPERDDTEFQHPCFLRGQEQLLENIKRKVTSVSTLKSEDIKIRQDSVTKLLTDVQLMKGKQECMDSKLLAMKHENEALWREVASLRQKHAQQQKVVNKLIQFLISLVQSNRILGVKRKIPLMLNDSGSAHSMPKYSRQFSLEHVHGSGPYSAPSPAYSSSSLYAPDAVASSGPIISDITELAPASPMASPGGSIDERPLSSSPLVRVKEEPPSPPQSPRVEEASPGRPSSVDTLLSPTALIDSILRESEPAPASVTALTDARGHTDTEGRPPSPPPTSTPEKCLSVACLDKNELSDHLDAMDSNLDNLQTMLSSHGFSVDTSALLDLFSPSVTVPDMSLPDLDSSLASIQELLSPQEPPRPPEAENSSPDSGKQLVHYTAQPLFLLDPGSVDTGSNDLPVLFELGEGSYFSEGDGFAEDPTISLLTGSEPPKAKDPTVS
Outline: as §1

SPIC = biological target: T8, SPIC (Homo sapiens, UniProt Q8N5J4 1-248); conditions: protein: recombinant; tags: N-terminal GST; dsDNA, one strand shown
T8 sequence: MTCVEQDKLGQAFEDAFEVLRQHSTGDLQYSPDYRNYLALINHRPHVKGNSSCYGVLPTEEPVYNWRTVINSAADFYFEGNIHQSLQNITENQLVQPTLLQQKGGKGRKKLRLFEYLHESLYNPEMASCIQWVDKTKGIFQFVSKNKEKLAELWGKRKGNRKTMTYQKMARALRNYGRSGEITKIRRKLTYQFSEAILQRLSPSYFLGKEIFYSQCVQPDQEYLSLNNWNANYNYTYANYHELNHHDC
Outline: as §1

ELF4 = ELF4 (Homo sapiens, UniProt Q99607 1-663); conditions: protein: recombinant; tags: N-terminal GST; dsDNA, one strand shown
Chain of ELF4 (Q99607 whole entry): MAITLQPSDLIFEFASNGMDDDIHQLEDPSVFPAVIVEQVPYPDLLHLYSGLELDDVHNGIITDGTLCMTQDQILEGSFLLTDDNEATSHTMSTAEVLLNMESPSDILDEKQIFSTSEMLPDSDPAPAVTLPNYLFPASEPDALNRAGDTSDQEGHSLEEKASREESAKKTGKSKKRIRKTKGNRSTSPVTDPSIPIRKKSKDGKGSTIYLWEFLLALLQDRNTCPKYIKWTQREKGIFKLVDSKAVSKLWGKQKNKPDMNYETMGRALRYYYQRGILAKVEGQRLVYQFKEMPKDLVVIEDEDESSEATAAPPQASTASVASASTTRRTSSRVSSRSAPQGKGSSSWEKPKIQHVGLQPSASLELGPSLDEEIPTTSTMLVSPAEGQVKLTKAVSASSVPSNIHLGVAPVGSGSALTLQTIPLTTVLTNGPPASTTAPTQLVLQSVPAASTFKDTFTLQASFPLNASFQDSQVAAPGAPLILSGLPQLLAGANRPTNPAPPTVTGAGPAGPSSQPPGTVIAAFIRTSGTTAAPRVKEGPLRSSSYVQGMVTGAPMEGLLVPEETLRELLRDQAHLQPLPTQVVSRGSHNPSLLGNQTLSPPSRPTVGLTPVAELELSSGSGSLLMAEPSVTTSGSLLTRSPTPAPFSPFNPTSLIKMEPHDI
Outline: as §1

ELK4 = biological target: T9, ELK4 (Homo sapiens, UniProt P28324-2 1-405); conditions: protein: recombinant; tags: N-terminal GST; dsDNA, one strand shown
T9 sequence: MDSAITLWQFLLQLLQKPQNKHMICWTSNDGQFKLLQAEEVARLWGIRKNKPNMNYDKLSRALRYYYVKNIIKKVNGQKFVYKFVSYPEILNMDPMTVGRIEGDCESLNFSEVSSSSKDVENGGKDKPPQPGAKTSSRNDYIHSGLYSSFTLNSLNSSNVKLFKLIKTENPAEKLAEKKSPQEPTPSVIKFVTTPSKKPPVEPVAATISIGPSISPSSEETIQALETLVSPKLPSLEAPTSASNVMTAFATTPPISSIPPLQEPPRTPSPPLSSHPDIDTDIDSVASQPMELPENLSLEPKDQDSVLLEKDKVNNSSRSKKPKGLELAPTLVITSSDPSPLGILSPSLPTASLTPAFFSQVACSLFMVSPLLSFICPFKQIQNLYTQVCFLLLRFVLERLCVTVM
Outline: as §1

ETV2 = biological target: T10, ETV2 (Homo sapiens, UniProt O00321 1-342); conditions: protein: recombinant; tags: N-terminal GST; dsDNA, one strand shown
T10 sequence: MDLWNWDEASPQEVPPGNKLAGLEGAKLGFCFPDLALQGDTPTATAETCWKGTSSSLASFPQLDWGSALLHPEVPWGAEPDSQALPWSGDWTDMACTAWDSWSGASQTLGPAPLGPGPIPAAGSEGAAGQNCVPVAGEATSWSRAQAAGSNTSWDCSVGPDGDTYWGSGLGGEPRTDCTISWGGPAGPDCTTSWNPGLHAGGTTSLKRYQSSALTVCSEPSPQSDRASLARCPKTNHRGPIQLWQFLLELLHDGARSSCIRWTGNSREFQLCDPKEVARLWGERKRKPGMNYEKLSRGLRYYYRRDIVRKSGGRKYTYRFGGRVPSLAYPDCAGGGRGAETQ
Outline: as §1

ELF3 = biological target: T11, ELF3 (Homo sapiens, UniProt P78545 1-371); conditions: protein: recombinant; tags: N-terminal GST; dsDNA, one strand shown
T11 sequence: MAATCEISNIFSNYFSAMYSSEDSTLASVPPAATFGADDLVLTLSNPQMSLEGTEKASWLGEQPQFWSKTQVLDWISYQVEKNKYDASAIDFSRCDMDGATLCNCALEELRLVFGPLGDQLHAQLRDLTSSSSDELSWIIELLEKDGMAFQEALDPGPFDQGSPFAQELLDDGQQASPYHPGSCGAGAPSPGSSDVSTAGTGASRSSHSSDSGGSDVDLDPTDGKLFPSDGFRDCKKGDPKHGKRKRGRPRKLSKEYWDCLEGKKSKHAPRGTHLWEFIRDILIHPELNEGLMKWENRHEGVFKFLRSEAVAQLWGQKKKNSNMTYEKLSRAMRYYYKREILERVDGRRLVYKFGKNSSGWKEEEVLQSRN
Outline: as §1

CRX = CRX (Homo sapiens, UniProt O43186 1-299); conditions: protein: recombinant; tags: N-terminal GST; dsDNA, one strand shown
Chain of CRX (O43186 whole entry): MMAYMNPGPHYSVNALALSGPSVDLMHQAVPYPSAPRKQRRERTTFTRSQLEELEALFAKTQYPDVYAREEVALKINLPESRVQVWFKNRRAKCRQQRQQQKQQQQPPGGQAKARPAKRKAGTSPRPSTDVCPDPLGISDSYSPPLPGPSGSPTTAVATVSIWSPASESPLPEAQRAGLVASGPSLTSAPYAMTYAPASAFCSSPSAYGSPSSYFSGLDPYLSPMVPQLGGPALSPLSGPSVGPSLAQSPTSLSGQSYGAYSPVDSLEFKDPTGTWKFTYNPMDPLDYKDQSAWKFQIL
Outline: as §1

For TGATAT, the binding signal (FLI1) was 1.13 fold enrichment (6-mer frequency, TF over GST control), the binding signal (ELK1) was 1.11 fold enrichment (6-mer frequency, TF over GST control) and the binding signal (GABPA) was 1.15 fold enrichment (6-mer frequency, TF over GST control). For the same sequence, the binding signal (ERG) was 1.12 fold enrichment (6-mer frequency, TF over GST control), the binding signal (ELF1) was 1.11 fold enrichment (6-mer frequency, TF over GST control) and the binding signal (EHF) was 1.08 fold enrichment (6-mer frequency, TF over GST control). The binding signal (SPI1) was 1.08 fold enrichment (6-mer frequency, TF over GST control), the binding signal (SPIB) was 1.05 fold enrichment (6-mer frequency, TF over GST control) and the binding signal (ELK3) was 1 fold enrichment (6-mer frequency, TF over GST control). For the same sequence, the binding signal (FEV) was 1.07 fold enrichment (6-mer frequency, TF over GST control), the binding signal (ETV5) was 1.1 fold enrichment (6-mer frequency, TF over GST control) and the binding signal (HSF1) was 1.01 fold enrichment (6-mer frequency, TF over GST control). For the same sequence, the binding signal (SPIC) was 1.05 fold enrichment (6-mer frequency, TF over GST control), the binding signal (ELF4) was 1.12 fold enrichment (6-mer frequency, TF over GST control) and the binding signal (ELK4) was 1.14 fold enrichment (6-mer frequency, TF over GST control). For the same sequence, the binding signal (ETV2) was 1.21 fold enrichment (6-mer frequency, TF over GST control), the binding signal (ELF3) was 1.04 fold enrichment (6-mer frequency, TF over GST control) and the binding signal (CRX) was 1.08 fold enrichment (6-mer frequency, TF over GST control).
